# Screens: PubChem, National Center for Advancing Translational Sciences (NCATS)
# Hits are enriched below; roughly 7.4% of the tested compounds scored in any of these assays.
# 3T3 cytotox – NIH 3T3 cell cytotoxicity. NIH 3T3 viability, CellTiter-Glo ATP luminescence, 48-72 h. Potency, µM (top dose mostly 96.7 µM), for inactives: at the top dose activity change, negative = cytotoxicity, hits mostly inhibitors. hit rate 4.3% among 94,000; note: nearly all actives have a fitted effect of over 55% in size
#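 Cytotoxicity is measured as loss of cellular ATP: NIH 3T3 cells (400/well) are exposed to compound for 48 or 72 hr at 37 °C, then CellTiter-Glo luminescence is imaged after 10 min at room temperature.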
# HEK cytotox – kills HEK 293 cells; HEK 293 viability, ATP luminescence (CellTiter-Glo), 48-72 h; Potency, µM (doses to about 115 µM), without a hit: at the top dose activity change, negative = cytotoxicity, usual class: inhibitors; hit rate 6.6% among 94,000; AID 1345083; note: nearly all actives have a fitted effect of over 60% in size
#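 HEK 293 cells seeded at 250 cells/well were exposed to compound for 48 or 72 hr at 37 degree Celsius. Viability taken as ATP content by CellTiter-Glo luminescence.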
# Luciferase inh – inhibitors of firefly (Photinus pyralis) luciferase | P08659 | purified P. pyralis luciferase, luminescence, biochemical | Potency, µM (doses to about 115 µM), actives largely listed as inhibitors | hit rate 2.5% among 76,000 | AID 1347043; note: nearly all actives have a fitted effect of over 65% in size
# Target sequence (P08659 whole entry, looked up): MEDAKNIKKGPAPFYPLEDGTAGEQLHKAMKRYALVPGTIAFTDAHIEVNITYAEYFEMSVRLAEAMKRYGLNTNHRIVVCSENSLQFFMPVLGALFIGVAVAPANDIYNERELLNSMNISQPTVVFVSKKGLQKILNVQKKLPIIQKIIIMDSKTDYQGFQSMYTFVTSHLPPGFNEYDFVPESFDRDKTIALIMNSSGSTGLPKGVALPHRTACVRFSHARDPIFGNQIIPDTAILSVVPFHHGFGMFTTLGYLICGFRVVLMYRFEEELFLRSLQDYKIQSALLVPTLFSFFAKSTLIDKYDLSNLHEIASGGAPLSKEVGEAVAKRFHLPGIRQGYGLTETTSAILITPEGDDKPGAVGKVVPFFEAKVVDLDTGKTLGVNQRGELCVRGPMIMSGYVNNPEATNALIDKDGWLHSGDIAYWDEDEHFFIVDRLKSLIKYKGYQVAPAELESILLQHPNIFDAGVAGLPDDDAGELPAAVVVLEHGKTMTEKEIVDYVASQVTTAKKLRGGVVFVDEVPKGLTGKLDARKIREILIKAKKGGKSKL
#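 Biochemical qHTS: compound (6-point titration) added to 10uM D-luciferin plus 10uM ATP in Tris acetate pH 7.5 buffer with Mg, Tween-20 and BSA, then purified enzyme at 10nM; light output imaged.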
# hNpr1 antagonist – antagonists of human natriuretic peptide receptor Npr1; P16066; HEK293 hNpr1 GloSensor cGMP, ANP-stimulated luminescence; Potency, µM (series often up to 46.3 µM), for the others: top-dose activity change, negative = inhibition, most hits filed as inhibitors; hit rate 1.6% among 76,000; calls by dose curve; note: nearly all actives have a fitted effect of over 60% in size
#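 HEK293 cells stably expressing human Npr1 and cGMP GloSensor pGS-40F, loaded 2 h with 2% GloSensor reagent, given compound 30 min at room temperature. Luminescence read before and 20 min after 0.1 nM hNppA.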
# SNCA expr inhib – SNCA gene expression inhibition. HEK-293 SNCA-luciferase knock-in, luminescence, 24 h. Potency, µM (top dose mostly 57.2 µM), for the others: at the highest dose activity change, negative = inhibition, hits mostly inhibitors. hit rate 0.17% among 140,000;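 note: plate controls were DMSO cells for no effect and cell-free wells for full effect; nearly all actives have a fitted effect of over 45% in size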
# HEK293 viab – counter-screen for SNCA expression inhibitors: cell viability. Potency, µM (titrated, usually from 57.1 µM), without a hit: at the top dose activity change, negative = cytotoxicity, hits mostly cytotoxic. HEK-293-SNCA-luc viability, GF-AFC fluorescence, 24 h. hit rate 0.12% among 150,000;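 note: 0% = DMSO-treated cells and -100% = medium-only wells without cells; nearly all actives have a fitted effect of over 30% in size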
#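 HEK-293-SNCA-luc cells (1500/well) plated 24 h, then exposed 24 h to a dilution series; GF-AFC added 30 min at 37C, fluorescence 405/540 nm; normalised to medium-only and DMSO wells, Hill fit.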
# The depositor's hits bear a star; i = inactive; ? = inconclusive; nt = no result given; [ ] = dose if it differs, or a comment. Unless noted, calls come from the whole dose curve; as a rule, active = well fitted curve in the direction sought with a large enough effect; inconclusive = small, poorly fitted or top-dose-only effect, or another doubt; inactive = no such curve, though single readings can be large; an effect the other way counts as inactive or inconclusive. Unless noted, % is set by controls: 0 for no effect and ±100 for the full control effect; potency is the fitted concentration of half-maximal effect.
SMILES,3T3 cytotox,HEK cytotox,Luciferase inh,hNpr1 antagonist,SNCA expr inhib,HEK293 viab
Cc1nc(-c2ccc(F)cc2)n(CC(=O)Nc2cc(C(F)(F)F)ccc2Cl)c(=O)c1CCO,?,31.6µM*,i,4.7%,-13.4%,-1.9%
Cc1ccc(C(=O)N[C@H]2CO[C@H]3[C@@H]2OC[C@@H]3Nc2nccc(C(C)(C)C)n2)cc1,?,63.1µM*,?,?,-9.1%[87.6 µM],-14.0%[87.6 µM]
Cc1cccc(-n2nc(C)c(CCC(=O)N(C)C(C)C)c2Oc2ccccc2)c1,15.8µM*,39.8µM*,i,-27.3%,-8.5%,-25.9%
CCc1cccc2c(C(CC(=O)NCc3ccco3)c3ccc(C)cc3)c[nH]c12 (stereo unspecified),?,35.5µM*,i,-11.6%,11.6%,8.1%
CN1C[C@H](C(=O)Nc2ccccc2)C[C@H]1c1cccc(C(F)(F)F)c1,44.7µM*,79.4µM*,i,-15.3%[70.6 µM],?,-21.9%[87.6 µM]
COc1cccc(Nc2ccc3c(n2)C(C)(C(=O)NC2CCN(C)CC2)CN(C)C3)c1 (stereo unspecified),?,-21.8%[172 µM],i,-2.0%[70.6 µM],-6.9%[87.6 µM],-14.5%[87.6 µM]
COc1ccc(OCC2CN(Cc3ccc4c(c3)OCO4)[S+](=O)([O-])c3cccnc3O2)cc1 (stereo unspecified),?,?,nt,nt,-17.8%[25.6 µM],-12.3%[23.9 µM]
CC(=O)N1CCN(c2cc(-c3noc([C@@H]4CCCN4Cc4ccc(C(F)(F)F)cc4)n3)ccn2)CC1,-35.3%,28.2µM*,i,-15.0%,?,-19.8%
Cc1ccc(-c2[nH]ncc2CN2CCN(c3ccc(Cl)cn3)CC2)cc1C,?,35.5µM*,i,11.8%,-9.0%,4.0%
COc1ccc(NC(=O)CCC2CCCN(S(=O)(=O)c3cccc(F)c3)C2)c(OC)c1 (stereo unspecified),?,?,nt,nt,-13.6%,-29.5%
Cc1ccc(NC(=O)C2CCc3nnc(CN[S+](=O)([O-])c4ccccc4Cl)n32)cc1 (stereo unspecified),?,-7.8%,nt,nt,-4.9%,2.7%
O=C(NCCc1ccc(Cl)cc1)C1CCN(c2nccc(Nc3ccccc3F)n2)CC1,?,?,nt,nt,-8.2%,-0.2%
COc1ccc(-c2[nH]nc3ncc(-c4ccc([S+](C)(=O)[O-])cc4)nc23)cc1F,?,?,i,-6.0%[70.6 µM],-61.1%[87.6 µM],?
COc1cccc(Nc2ncc3c(n2)C(C)(C(=O)NCc2cccnc2)CC3)c1 (stereo unspecified),?,79.4µM*,i,-1.7%[70.6 µM],-17.1%[87.6 µM],-33.0%[87.6 µM]
COCc1nc(C2CC(N)C2)cc(N2Cc3nc(C)n(C)c(=O)c3C2)n1 (stereo unspecified),-12.6%,?,i,-1.3%,-1.4%,6.3%
O=C1NC2(CCN(Cc3ccccc3C(F)(F)F)C2)Oc2ccccc21 (stereo unspecified),-2.7%,-2.6%,i,3.8%,-16.1%,8.4%
COCCCn1c(=O)c(C(=O)N2CCN(C(=O)C3CC3)CC2)nc2cccnc21,-6.8%,-0.2%,nt,nt,-13.1%,2.5%
CCC1CN(C(=O)c2ccc3nc[nH]c3c2)CCC(=O)N1Cc1ccccc1 (stereo unspecified),-25.4%,-29.2%,i,-10.2%,15.2%,16.7%
CCCc1noc(-c2nc(-c3ccc4c(c3)OCO4)no2)n1,-5.5%,-21.3%,12.6µM*,-15.8%,98.3%,22.2%
COC[C@H]1C[C@H]2C[C@@H](O)[C@H](N(C)Cc3cccc(F)c3)[C@]2(O)CO1,-5.2%[46.1 µM],?,nt,nt,-12.5%[25.6 µM],3.4%[23.9 µM]
O=C(c1ccsc1)N1CCC(Oc2cccc(F)c2)C1 (stereo unspecified),-15.6%,?,i,-0.4%,1.6%,-2.1%
CN(C)C(=O)N1CCN(c2ccc3nnc(-c4ccccc4)n3n2)CC1,?,-21.2%,nt,nt,nt,nt
COc1ccccc1C(=O)NCc1c[nH]c2ncccc12,-31.8%[138 µM],-3.8%[172 µM],i,3.9%[70.6 µM],?,9.3%[87.6 µM]
Cc1ccc([S+](=O)([O-])NC2CCCN(Cc3cccc(-c4ccc(C)c(Cl)c4)c3)C2)cc1 (stereo unspecified),?,28.2µM*,nt,nt,1.4%,4.5%
Cc1ccc(-c2nc(C(=O)N3CCN(c4cc(C)ccc4C)CC3)no2)cc1,?,?,i,-14.5%,33.4%,11.0%
SMILES,3T3 cytotox,HEK cytotox,Luciferase inh,hNpr1 antagonist,SNCA expr inhib,HEK293 viab
Cc1ccc(Nc2ccnc(N3CCC(C(=O)NCC4CCCO4)CC3)n2)cc1 (stereo unspecified),?,?,nt,nt,32.1%,11.7%[12.5 µM]
Cc1ccc(N2C(=S)N[C@H]3[C@@H](O)[C@H](O)C[C@@H](C(=O)NCc4cccs4)[C@H]32)cc1Cl,?,79.4µM*,?,-2.2%,?,5.2%
Cc1ccsc1C(=O)Nc1ccc2c(N3CCCCC3)ncnc2c1,35.5µM*,?,?,-5.9%,2.2%,?
CCN1CCC2(CC1)Cc1ccccc1CN(S(=O)(=O)c1ccccc1)C2,31.6µM*,-23.7%,nt,nt,-5.5%,-5.1%
C=CCOc1cccc(-c2nc(C(=O)N(C)Cc3ccco3)cs2)c1,?,?,?,-13.9%,14.5%,-3.9%
CC(=O)N1CCN(C(=O)c2nc3sccn3c2-c2ccc(C)cc2)CC1,-13.5%,-5.1%,nt,nt,-11.6%,4.4%
O=C(Nc1cc(C2CC2)nn1-c1ccccc1)c1cccc(Br)c1,?,?,nt,nt,-6.7%,4.5%
COc1ccc(C)cc1NC(=O)Cn1c(-c2ccc(F)cc2)nc(C)c(CCO)c1=O,-13.2%,79.4µM*,i,3.8%,19.1%,3.9%
O=c1n(-c2ccncc2)nc2n1CCN(Cc1cccc3ccccc13)C2,?,44.7µM*,i,?,-23.1%,?
Cc1ccc(Cl)cc1NC(=O)Nc1cccc(-c2ccc(N3CCOCC3)nn2)c1,-29.2%,?,1µM*,-23.2%,44.7%,6.4%
COCCN1CCCCCC(O)c2cc(C(=O)NCc3ccc(N4CCC(C)CC4)cc3)ccc21 (stereo unspecified),28.2µM*,?,?,-8.5%,-18.7%,-15.2%
